# This is a sample that favours compounds with a hit; in the whole collection about 6.5% have one here.
# VACV mCherry inh: vaccinia inhibition (mCherry reporter); Vaccinia virus mCherry reporter infection, fluorescence; Potency, µM (highest dose often 36.5 µM), for inactives: top-dose activity change, negative = inhibition, actives largely listed as inhibitors; 310,000 compounds, 0.63% hits; AID 720579; calls by dose curve; tested in A549 cells; further: potency means the concentration at half of the fitted maximal effect; nearly all actives have a fitted effect of over 35% in size
# Lassa entry inh: Lassa virus entry inhibition; Lassa virus pseudotype entry inhibition, cell reporter; Potency, µM (highest dose often 37.9 µM), for inactives: top-dose activity change, negative = inhibition, usual class: inhibitors; 300,000 compounds, 1.2% hits; AID 540256; calls by dose curve; tested in HEK293 cells; further: potency means the concentration at half of the fitted maximal effect; nearly all actives have a fitted effect of over 50% in size
# HCMV antiviral: inhibitors of human cytomegalovirus | HFF cells, HCMV-luciferase reporter, 72 h; active compounds read low | activity change, negative = inhibition, % at 57.5 µM | 410,000 compounds, 4.5% hits | AID 1259415; in the data active means activity change below about -60%; inconclusive means no clear call, values can overlap the other calls; inactive means above about -39%
#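 HFF cells seeded 16 h at 37C, treated with compounds, infected with luciferase-reporter HCMV at MOI 1 PFU/cell; luciferase read at 72 h post infection, normalized to buffer-only and Salinomycin controls.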
# VACV Venus inh: vaccinia inhibition (Venus reporter) | Potency, µM (doses to about 36.5 µM), inactives show top-dose activity change, negative = inhibition, usual class: inhibitors | 330,000 compounds, 0.46% hits | Vaccinia virus Venus reporter expression, fluorescence; calls by dose curve; tested in A549 cells; further: potency means the concentration at half of the fitted maximal effect; nearly all actives have a fitted effect of over 30% in size
# FMDV antiviral: foot and mouth disease virus antiviral activity; 410,000 compounds, 1.2% hits; AID 1159524; FMDV antiviral cell-based qHTS; Potency, µM (highest dose often 57.9 µM), for the others: at the highest dose activity change, negative = inhibition, most hits filed as inhibitors; calls by dose curve; tested in HEK293T cells; further: read-out not given here; potency means the concentration at half of the fitted maximal effect; nearly all actives have a fitted effect of over 45% in size
# MARV entry inh: blocks Marburg virus binding to or entry into cells. Potency, µM (highest dose often 37.8 µM), for the others: top-dose activity change, negative = inhibition, usual class: inhibitors. Marburg virus pseudotyped entry inhibition, cell reporter. AID 540276. 300,000 compounds, 1.8% hits; calls by dose curve; tested in HEK293 cells; further: potency means the concentration at half of the fitted maximal effect
# * marks the source's active call; other numbers are inactive results; i = inactive; ? = inconclusive; / = no result given; ! = not active in a repeat; [ ] = dose if it differs, or a comment. On the % scale 0 is the no-effect control and ±100 the full control effect.
SMILES,VACV mCherry inh,Lassa entry inh,HCMV antiviral,VACV Venus inh,FMDV antiviral,MARV entry inh
Cc1ccc2[nH]cc(C(c3ccccc3)c3ccc(C)s3)c2c1 (stereo not given),-8.8%,?,-99.7*,-15.8%,?,?
O=C(c1ccc(Cl)c(Cl)c1)N1CCC(=O)N([C@H](COCc2ccccc2)Cc2ccccc2)CC1,i,/,11.3,-8.8%,-23.0%,/
O=C(NC1CC1)c1ccc2c(Cl)c3c(nc2c1)CCCC3,/,/,-61.7*,/,53.9%,/
Cc1nn(-c2ccccc2)c(C)c1/C=N/NC(=O)CSc1nc2ccccc2c(=O)n1-c1ccc(Br)cc1,-0.8%,-24.9%,-8.2,-24.0%,-6.6%,?
Cc1ccc(C(=O)Nc2sc3c(c2C(=O)O)CCCCC3)o1,?,7.94µM*,40.5,?,-44.4%,6.31µM*
CS(=O)(=O)c1ccc(NC(=O)C2CCCN(C(=O)c3ccc(Cl)cc3)C2)cc1 (stereo not given),/,/,3.5,/,-24.5%,/
CCOc1ccc(CNC(=O)CSc2nnc(C)c3c(C)n(-c4ccc(Cl)cc4)nc23)cc1,-16.7%,6.2%[46.1 µM],-12.3,-5.7%,?,/
CCCCS(=O)(=O)c1oc(-c2cccs2)nc1S(=O)(=O)c1ccc(F)cc1,-15.2%[7.34 µM],?,-97.8*,-11.5%[7.34 µM],31.6µM*,?
COc1ccc(-c2nc3cc(C(C)C)ccc3o2)cc1NC(=O)COc1ccc(C)cc1C,-20.4%,-1.7%[46.1 µM],-6.1,-20.0%,6.5%,2.1%[46.1 µM]
COc1cc2nc(N3CCCN(C)CC3)nc(N)c2cc1OC,-19.3%,/,/,-16.0%,/,/
CCc1cccc2c(C(=O)CN3C(=O)NC4(CCCCC4)C3=O)c[nH]c12,?,?,?,-26.4%,0.0%,?
Oc1cccc2cc(Nc3ccccc3)cnc12,/,/,-101.2*,/,1.6%,/
Brc1ccc(-c2cn3ccccc3n2)cc1,-0.2%,2.82µM*,68.1,3.2%,-54.8%,?
CCC(CC)C(=O)c1c[nH]c(C(=O)NCC2CCCO2)c1 (stereo not given),-10.5%,7.08µM*,2.1,-6.8%,-15.0%,0.8%
COc1ccc(-c2nc3c(c4c2C[C@H](c2ccccc2)OC4)CN(C(=O)c2cc(I)ccc2F)CC3)c(C)c1,/,/,/,/,/,-0.2%[14.2 µM]
Cn1cc([N+](=O)[O-])c(C(=O)Nc2ccc(-c3nc4ccccc4[nH]3)cc2)n1,?,3.6%,-72.9*,?,42.5%,?
O=C(C1CCCN1S(=O)(=O)c1cccc2nsnc12)N1CCN(c2ccc(F)cc2)CC1 (stereo not given),/,/,-65.9*,/,-2.7%,/
CCOc1ccccc1NC(=O)C(CC(C)C)NC(=O)C1CCCCC1 (stereo not given),/,15.9%,58.2,/,35.5%,-16.3%
O=C(NCc1csc2ccccc12)Nc1cc(Cl)cc(Cl)c1,-27.8%,-19.0%,-62.4*,-17.4%,?,?
COc1ccc(-c2n[nH]c(C)c2-c2cscn2)c(O)c1,?,/,?,-10.1%,-10.6%,/
CC(C)Oc1cc(F)ccc1-c1cc(C(=O)NCc2ccccn2)[nH]n1,0.0%,/,-76.2*,-5.3%,-23.2%,/
Cc1ccc(Cl)cc1Nc1nn2c(=O)c3ccc(C(=O)NCc4cccs4)cc3nc2s1,?,-27.3%[46.1 µM],-98.3*,?,?,/
O=C(c1cc(COc2ccc(F)c(F)c2)on1)N1CCN(C2CCCCC2)C(=O)C1,/,/,33.8,/,1.3%,/
CSc1oc(-c2ccco2)nc1S(=O)(=O)c1ccc(C)cc1,-24.7%,11.0%[46.1 µM],-0.8,-7.8%,13.1%,?
CCOC(=O)Cc1csc(Nc2ccc(Cl)cc2)n1,-2.3%,/,-72.3*,-8.8%,12.9%,/
SMILES,VACV mCherry inh,Lassa entry inh,HCMV antiviral,VACV Venus inh,FMDV antiviral,MARV entry inh
CCOc1ccccc1NC(=S)NC(=O)C1CC1,-14.6%,?,-63.6*,-23.0%,-16.4%,11.5%
CC(C)Cn1c([N+](=O)[O-])nc2c1c(=O)[nH]c(=O)n2C,?,7.08µM*,-103.2*,?,28.2µM*,?
CCC(=O)Nc1cc(-c2cccc(C)c2)nn1-c1ccccc1,-7.4%,-1.2%[46.1 µM],91.3,-2.8%,10.6%,/
COc1cc(S(=O)(=O)Nc2ccc(C)cc2)ccc1NC(=O)c1ccncc1,-7.7%,2.2%,-19.1,-21.8%,35.3%,?
CN(Cc1ccccc1)C(=O)COC(=O)c1ccccc1SCC(=O)N1CCCC1,-17.7%,6.8%,-60.8*,-5.9%,-13.8%,-2.5%
C[n+]1c(/C=C/c2ccc(N)cc2)sc2ccccc21,-12.4%,/,/,16.4%,/,/
O=C(NC(=O)c1ccccc1)Nc1ccccc1,-0.1%,?,-3.0,-5.2%,-43.7%,2.82µM*
Cc1cc(Cl)c(S(=O)(=O)N2CCSCC2)cc1OCC(=O)NC1CCCCC1,/,?,-95.3*,/,-54.9%,9.2µM*
C[C@H]1CCC[C@@H](O)CCC/C=C/c2cc(O)cc(O)c2C(=O)O1,?,-49.9%[14.3 µM],-105.3*,?,3.55µM*,?
CC(C)CN(C)c1ccc(/C=C2\C=Cc3ccccc32)cc1,-28.7%,/,/,-28.3%,/,/
COc1ccc(/C=C/c2nc(C#N)c(N3CCC(C(N)=O)CC3)o2)cc1OC,-18.1%,-7.2%[46.1 µM],6.3,-9.2%,-1.4%,15.7%[46.1 µM]
CCOc1ccc(-n2c(SCc3cc(=O)oc4cc(C)c(C(C)C)cc34)nnc2-c2cccnc2)cc1,-16.0%,-4.9%,-80.1*,-5.9%,-22.1%,-21.5%
S=c1[nH]nc(-c2ccccc2)n1Cc1ccccc1,i,11.0%,23.2,-9.3%,-15.9%,7.8%
CCOC(=O)c1c(NC(=O)COc2cccc3c2CCN(Cc2ccc(F)cc2)C3=O)sc2c1CCC2,/,/,/,/,/,2.6%
Cn1c(=S)[nH]c2cc(C(=O)N3CCN(C(=O)c4ccccc4)CC3)ccc2c1=O,-21.9%,/,/,-17.6%,/,/
CCCCn1c(O)c(C(=O)/C=C/c2ccc3c(c2)OCO3)c(=O)[nH]c1=O,?,?,-22.6,-11.0%[7.34 µM],?,-5.0%[46.1 µM]
Cc1ccc2cc(CN(CC3CCCO3)C(=S)Nc3ccccc3)c(=O)[nH]c2c1 (stereo not given),?,-2.5%,-37.2,-27.2%,27.8%,?
COc1ccc(NC(=O)CSc2ncc3c(n2)-c2ccccc2N(Cc2ccc(C)cc2)S3(=O)=O)cc1Cl,-4.8%,7.6%[46.1 µM],7.9,-14.1%,0.0%,?
O=C(c1cc(Br)ccc1O)N(Cc1ccco1)Cc1cccs1,-5.5%,/,/,-15.2%,/,/
